Test results from PubChem BioAssay.
The source made the active and inactive calls.

Key:
Albumin (Bos taurus) = Albumin (Bos taurus) (UniProt P02769); test: bovine serum albumin binders on microarray, profiling panel, artefact control for SMM control protein annotation, biochemical, small-molecule microarray, Alexa647 label, 635/667 nm fluorescence (AID 1118); details: BSA-A647 binding, fluorescence 635 nm, higher = more signal;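 note: score merges 667 nm emission intensity and signal-to-noise per printed compound spot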
[1] = small-molecule microarray binders of probe aXIP, primary screen, biochemical, NeuroSMM set, 635/667 nm fluorescence (AID 1119); details: higher = more signal, called active from +8 up or from −8 down;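 note: probe is the protein aXip251-270 applied at 1 µg/mL to compound-printed slides; binding of probe to printed compounds measured as 667 nm fluorescence plus signal to noise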
[2] = small-molecule binders of probe aNOTCH3, primary screen, biochemical, small-molecule microarray, 635/667 nm fluorescence (AID 1120); details: higher = more signal;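 note: probe is a biotin-tagged antibody raised against NOTCH3 rather than NOTCH3 protein; score merges spot fluorescence near 667 nm with spot signal to noise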
[3] = small-molecule binders of probe aNOTCH2, primary screen, biochemical, small-molecule microarray, 635/667 nm fluorescence (AID 1121); details: higher = more signal;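 note: score merges feature fluorescence read at 667 nm with its signal to noise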
[4] = target: Carbonic anhydrase 2 (Homo sapiens) (UniProt P00918); test: CAII small-molecule binders, profiling panel, biochemical, small-molecule microarray, Alexa647-labelled CAII (AID 1122); details: CAII-A647 binding fluorescence, higher = more signal
[5] = COS7 lysate on small-molecule microarray, probe aHis, 635 nm (AID 1123); details: COS7 cell lysate, fluorescence, higher = more signal;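 note: z-score combines 667nm fluorescence intensity with signal-to-noise per printed compound spot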
[6] = compound binding in COS7 lysate, probe aLAP1, primary screen, cell lysate, small-molecule microarray (AID 1124); details: probe aLAP1, fluorescence, higher = more signal;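 note: lysate comes from COS7 cells expressing LAP1 and is applied at 0.3 µg/mL; score merges spot fluorescence near 667 nm with signal-to-noise over triplicate slides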
Sam68 (KHDRBS1) = test: Sam68 small-molecule binders, primary screen, biochemical, small-molecule microarray, 635 nm fluorescence (AID 1125); details: small-molecule microarray binding, higher = more signal;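 note: score merges 667 nm channel intensity with signal to noise over triplicate slides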
[7] = system: Chordin-like protein 2 (CHRDL2); test: CHRDL2 small-molecule binders, primary screen, biochemical, small-molecule microarray, 635 nm fluorescence (AID 1126); details: small-molecule microarray binding, fluorescence 635 nm; higher = more signal;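 note: printed compound slides probed with Chrdl2 protein at 4 µg/mL for 1 h at 4 C; score merges 667 nm emission intensity with signal to noise over three replicate slides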
[8] = target: Concanavalin-A (Canavalia ensiformis) (UniProt P02866); test: ConA small-molecule binders, primary screen, artefact control for SMM control protein annotation, biochemical, small-molecule microarray, Alexa647 label, 635 nm (AID 1127); details: ConA-A647 binding fluorescence, higher = more signal;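 note: z combines 667 nm emission intensity with signal-to-noise across three replicate slides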
Chain of Concanavalin-A (Canavalia ensiformis) (P02866 whole entry, looked up): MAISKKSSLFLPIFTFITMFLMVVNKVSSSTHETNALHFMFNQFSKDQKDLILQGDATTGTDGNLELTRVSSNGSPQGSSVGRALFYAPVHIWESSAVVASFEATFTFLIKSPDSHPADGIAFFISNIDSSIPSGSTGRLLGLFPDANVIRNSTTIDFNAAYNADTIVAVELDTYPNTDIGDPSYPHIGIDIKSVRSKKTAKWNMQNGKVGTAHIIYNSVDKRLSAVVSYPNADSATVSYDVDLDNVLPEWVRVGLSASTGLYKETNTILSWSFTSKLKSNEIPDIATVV

Chain of Albumin (Bos taurus) (P02769 whole entry, looked up): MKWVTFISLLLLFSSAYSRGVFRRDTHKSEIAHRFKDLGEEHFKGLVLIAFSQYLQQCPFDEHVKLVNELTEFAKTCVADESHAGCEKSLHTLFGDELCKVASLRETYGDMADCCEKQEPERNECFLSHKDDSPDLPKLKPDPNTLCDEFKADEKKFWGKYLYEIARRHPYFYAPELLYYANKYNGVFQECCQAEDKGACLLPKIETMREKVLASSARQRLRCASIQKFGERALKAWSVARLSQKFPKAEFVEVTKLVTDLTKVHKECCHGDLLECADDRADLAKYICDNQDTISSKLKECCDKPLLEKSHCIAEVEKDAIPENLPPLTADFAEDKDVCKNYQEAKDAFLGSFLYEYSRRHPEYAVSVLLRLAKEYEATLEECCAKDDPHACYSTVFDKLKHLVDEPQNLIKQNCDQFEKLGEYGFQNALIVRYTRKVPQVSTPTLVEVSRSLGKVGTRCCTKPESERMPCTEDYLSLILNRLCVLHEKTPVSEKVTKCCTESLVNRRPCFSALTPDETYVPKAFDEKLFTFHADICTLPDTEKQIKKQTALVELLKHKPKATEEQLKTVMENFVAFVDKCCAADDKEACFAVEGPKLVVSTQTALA

O=C1NC(=O)C2C1C=CC(C(O)c1ccc3c(c1)OCO3)N2Nc1ccc(Cl)cc1Cl (stereo not given)
composite z-score (Albumin (Bos taurus)): 0.817
composite Z-score [1]: 0.549 (inactive)
composite z-score [2]: 0.144
composite z-score [3]: -0.063
composite z-score [4]: 0.566
composite z-score [5]: 3.03
composite z-score [6]: 1.19
composite z-score (Sam68 (KHDRBS1)): 0.355
composite z-score [7]: 0.26
composite z-score [8]: 0.148

C=C[C@@H](O)[C@H]1CC(c2ccccc2)=NO1
composite z-score (Albumin (Bos taurus)): -0.596
composite Z-score [1]: 0.303 (inactive)
composite z-score [2]: -0.1
composite z-score [3]: -0.084
composite z-score [4]: -0.0997
composite z-score [5]: -0.322
composite z-score [6]: -0.156
composite z-score (Sam68 (KHDRBS1)): -0.542
composite z-score [7]: 0.647
composite z-score [8]: 0.334

COC(=O)C(CC#Cc1ccc2c(c1)[C@]1(C(=O)N2)[C@H](c2ccccc2OCCO)N2[C@H](c3ccccc3)[C@H](c3ccccc3)OC(=O)[C@H]2[C@@H]1C(=O)Nc1nc2ccccc2s1)C(=O)OC
composite z-score (Albumin (Bos taurus)): 0.67
composite Z-score [1]: -0.364 (inactive)
composite z-score [2]: 0.106
composite z-score [3]: -0.0928
composite z-score [4]: 0.226
composite z-score [5]: 1.9
composite z-score [6]: 0.379
composite z-score (Sam68 (KHDRBS1)): 1.31
composite z-score [7]: 0.19
composite z-score [8]: 1.15

COc1ccc(C(=O)Nc2ccc(CN3C(=O)[C@@]4(O[C@@H](CC(=O)N5Cc6ccccc6C[C@H]5CO)[C@H]([Si](C)(C)c5ccc(OC)cc5)[C@H]4C)c4ccccc43)cc2)cc1
composite z-score (Albumin (Bos taurus)): 0.604
composite Z-score [1]: -0.086 (inactive)
composite z-score [2]: -0.137
composite z-score [3]: -0.153
composite z-score [4]: 0.55
composite z-score [5]: 2.26
composite z-score [6]: 0.226
composite z-score (Sam68 (KHDRBS1)): 1.27
composite z-score [7]: 1.18
composite z-score [8]: 0.965

COCCOC(=O)N1C(=O)[C@@]2(c3cc(C#CC4(O)CCCCCC4)ccc31)[C@H](C(=O)N1CCc3cc(OC)c(OC)cc3C1)[C@H]1C(=O)O[C@H](c3ccccc3)[C@H](c3ccccc3)N1[C@@H]2c1ccccc1OCCO
composite z-score (Albumin (Bos taurus)): -0.499
composite Z-score [1]: 0.141 (inactive)
composite z-score [2]: 0.382
composite z-score [3]: 0.0521
composite z-score [4]: 0.435
composite z-score [5]: 0.29
composite z-score [6]: 0.221
composite z-score (Sam68 (KHDRBS1)): 1.29
composite z-score [7]: 1.02
composite z-score [8]: 1.17

COc1ccc(C#Cc2ccc3c(c2)[C@]2(C(=O)N3)[C@H](c3ccc(OCCO)cc3)N3[C@H](c4ccccc4)[C@H](c4ccccc4)OC(=O)[C@H]3[C@@H]2C(=O)N2CCN(c3ncccn3)CC2)cc1
composite z-score (Albumin (Bos taurus)): 0.716
composite Z-score [1]: -0.912 (inactive)
composite z-score [2]: -0.156
composite z-score [3]: -0.157
composite z-score [4]: 0.39
composite z-score [5]: 0.873
composite z-score [6]: 0.324
composite z-score (Sam68 (KHDRBS1)): 0.514
composite z-score [7]: -0.233
composite z-score [8]: 1.04

Cc1ccc(S[C@]2(C(=O)NCc3ccccc3)CC(=O)N(C3Cc4ccccc4C3)[C@@H]2c2ccc(CO)cc2I)cc1
composite z-score (Albumin (Bos taurus)): 0.254
composite Z-score [1]: 3.63 (inactive)
composite z-score [2]: -0.187
composite z-score [3]: -0.0716
composite z-score [4]: 0.341
composite z-score [5]: 0.401
composite z-score [6]: 0.458
composite z-score (Sam68 (KHDRBS1)): 0.269
composite z-score [7]: -0.224
composite z-score [8]: -0.462

CC(C)N1CC=CC23O[C@@H]4C=CCOC(=O)[C@@H]4[C@H]2C(=O)N(CCCCCCO)[C@@H]3C1=O (stereo not given in full)
composite z-score (Albumin (Bos taurus)): 0.771
composite Z-score [1]: 0.714 (inactive)
composite z-score [2]: -0.0697
composite z-score [3]: -0.0451
composite z-score [4]: 0.923
composite z-score [5]: -0.0499
composite z-score [6]: 1.15
composite z-score (Sam68 (KHDRBS1)): -0.351
composite z-score [7]: -1.17
composite z-score [8]: -0.82
